# The whole screen tested about 1,700 compounds, of which about 15 (0.9%) were called active. Only a sample is shown. Values without a mark were called inactive.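 The calls were made as follows: active = fluorescence response below the plate's average for near-maximal glutamate wells, less 3 SD of those wells; inactive = the rest.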
# Target: Metabotropic glutamate receptor 4 (Homo sapiens) (UniProt Q14833)
# Test: mGluR4 calcium signal in M1 antagonist follow-up – cell-based, antagonist mode, secondary assay 1, M1 allosteric modulator project (AID 678);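 also: raw unnormalized fluorescence span taken in the window right after glutamate addition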
# Settings: CHO-mGluR4 calcium flux, Fluo-4 fluorescence, glutamate EC80; at 10 µM; stronger effect = lower value
row,SMILES,fluorescence response (max-min)
1,CN(C)[C@@H]1C(=O)C(C(N)=O)=C(O)[C@@]2(O)C(=O)C3=C(O)c4c(O)ccc(Cl)c4[C@@H](O)[C@H]3C[C@@H]12,238
2,Cc1cccc(N2CCN(Cc3c(C)n(C)n(-c4ccccc4)c3=O)CC2)c1C,223
3,CCC1(C)Cc2c(sc3nc4n(c(=O)c23)CCCS4)CO1 (centres undefined),249
4,O=C(NC1=NCCS1)c1ccc(Cl)s1,158
5,Cc1nc2ccccc2c2oc(C(=O)NCCCN3CCC(C)CC3)cc12,185
6,O=S(=O)(CCc1nc2ccccc2o1)c1ccc(Cl)cc1,249
7,CCOC(=O)C1=C(CC)Nc2ccccc2N=C1NC(=O)c1cccc(S(=O)(=O)N2CCCC2)c1,148
8,COc1ccc(CCn2c(=N)c(C(=O)NCc3ccco3)cc3c(=O)n4cccc(C)c4nc32)cc1,207
9,CCC(C(=O)OCCN(CC)CC)c1ccccc1 (centres undefined),235
10,O=C(c1ccco1)N1CCN=C1SCc1cccc(Cl)c1,236
11,O=C1NC(Nc2nc3ccccc3s2)(C(F)(F)F)C(=O)N1C1CCCCC1 (centres undefined),308
12,Cn1c(CCN2CCCCCC2)nc2cc(NC(=O)Nc3ccccc3)ccc21,225
13,CCOC(=O)c1c(-c2ccc(C)cc2C)csc1NC(=O)CSc1nnnn1C,167
14,CC(C)(C)n1nnnc1C(c1cccs1)N(Cc1cccnc1)CC1CCCO1 (centres undefined),241
15,CCn1c(=N)n(CC(=O)c2cccc(OC)c2)c2ccccc21,268
16,O=C(C(NS(=O)(=O)c1cccc2nsnc12)c1ccccc1)N1CCN(c2ccccn2)CC1 (centres undefined),228
17,C=CCn1c(=S)[nH]c2nc3c(cc2c1=O)COC(C)(C)C3,199
18,Cc1nc2c(-c3ccc(F)cc3)c(C)nn2c(C)c1CCC(=O)N1CCN(c2ccccn2)CC1,245
19,CN(C)CCOC(=O)C(c1ccccc1)C1(O)CCCC1 (centres undefined),250
20,CCCCN(C)C(=O)c1ccc2c(c1)N(CC)C(=O)c1ccccc1S2(=O)=O,258

row,SMILES,fluorescence response (max-min)
1,O=C(NCCCN1CCCCCC1)C1CC(=O)N(C2CCCC2)C1 (centres undefined),241
2,CC1CCCC(C)N1CCCNC(=O)c1cc2c(=O)n(C)c3ccccc3c2n1C (centres undefined),236
3,CCOc1ccccc1C(=O)NCCCn1ccnc1,200
4,O=S(=O)(c1ccc(OCC(O)CN2CCN(c3ccccc3Cl)CC2)cc1)N1CCOCC1 (centres undefined),233
5,COc1cccc2sc(Nc3nc(C)c(C(C)=O)s3)nc12,200
6,CCC(C)(NC(=O)c1ccccn1)C(=O)NC1CCCCC1 (centres undefined),237
7,COc1cccc(OCCOc2cccc(/C=N/n3cnnc3)c2)c1,210
8,CCOC(=O)N1CCN(C(=O)C2CCN(c3ncnc4c3sc3cccc(F)c34)CC2)CC1,221
9,Cc1ccccc1C(OCC(O)CN1CCCCC1CCO)c1ccccc1 (centres undefined),188
10,N#CC(C(=O)c1ccc(S(=O)(=O)N2CCCCCC2)cc1)c1nc2ccccc2[nH]1 (centres undefined),182
11,COc1ccc(S(=O)(=O)Nc2ccc3c(c2)OCO3)cc1Cl,202
12,CCOC(=O)C1CCN(Cc2coc3ccc(Cl)cc3c2=O)CC1,219
13,O=C(Cc1cccs1)N1CCCC(c2nc(-c3ccc(S(=O)(=O)N4CCCC4)cc3)no2)C1 (centres undefined),213
14,CCOC(=O)c1[nH]c2ccc(OC)cc2c1NC(=O)CCN1CCN(Cc2ccccc2)CC1,230
15,CCOC(=O)N1CCN(CC(=O)Nc2cc(C)nn2-c2nc3ccccc3s2)CC1,255
16,COc1cc(Cl)c(C)cc1NC(=O)CSc1nnc(-c2ccco2)n1CC(C)C,252
17,CCC(=O)c1ccc(OCC(O)CN2CCN(c3cccc(C(F)(F)F)c3)CC2)cc1 (centres undefined),252
18,O=C(NCC(F)(F)F)Nc1nnc(C(F)(F)F)s1,203
19,CSc1nnc2c(n1)OC(c1ccsc1)N(C(C)=O)c1ccccc1-2 (centres undefined),247
20,CN1CCN(CC(=O)Nc2sc3c(c2C#N)CCC(C(C)(C)C)C3)CC1 (centres undefined),231

row,SMILES,fluorescence response (max-min)
1,Cc1ccc(-c2csc3nnc(SCC(=O)NCc4ccco4)n23)cc1,237
2,Cc1ccsc1-c1nc(CSCC(=O)NCCN2CCCC2)c(C)o1,246
3,CC1=Nn2c(nnc2-c2ccccc2)SC1,162
4,CCCCCOC(=O)NCCOC(=O)Nc1ccc(C(=O)OCC)cc1,170
5,CCOC(=O)N1CCN(C(=O)C2CCCN(c3ncnc4c3sc3cccc(F)c34)C2)CC1 (centres undefined),165
6,c1ccc(-c2cc(-c3nnc4sc(-c5ccccn5)nn34)[nH]n2)cc1,215
7,CC1(C)Cc2c(sc3nc4n(c(=N)c23)CCCCC4)CO1,203
8,CCN(CCCCOC(=O)c1ccc(OC)c(OC)c1)C(C)Cc1ccc(OC)cc1 (centres undefined),254
9,Cc1ccc(-c2noc(CCC(=O)Nc3ccccc3N3CCN(C)CC3)n2)cc1,218
10,COC(=O)c1ccc(NC(=O)CN(c2ccc(C)cc2)S(=O)(=O)c2c(C)n[nH]c2C)cc1,174
11,O=C(c1ccc(S(=O)(=O)N2CCOCC2)cc1)N1CCN(c2ccccc2)CC1,197
12,COc1ccc(-c2noc(CN(C)S(=O)(=O)c3ccc(C)cc3)n2)cc1,259
13,COc1ccc(-c2nnn(Cc3nc(N)nc(N4CCCCC4)n3)n2)cc1,348
14,CC1(C)CN=C(N2CCN(c3ncnc4sc5c(c34)CCCC5)CC2)S1,244
15,CC12CN(Cc3ccccc3)CC(C)(CN(Cc3ccccc3)C1)C2=NO,253
16,COCCN(C(=O)CCC(=O)Nc1ccccn1)C(C(=O)NCCC(C)C)c1ccc(OC)cc1 (centres undefined),243
17,O=C(CCN1C(=O)COc2ccccc21)NCCCN1CCN(c2ccc(F)cc2)CC1,252
18,COCCn1c(SCC(=O)Nc2cc(Cl)ccc2OC)nc2c(c1=O)SC(C)C2 (centres undefined),256
19,COc1cc(OC)c(C(=O)NC2CC(C)(C)NC(C)(C)C2)cc1OC,184

# From PubChem BioAssay AID678 (Vanderbilt High Throughput Screening Facility, 2007)
